Screening results: PubChem, several laboratories
Hits are enriched below; roughly 12% of the tested compounds scored in any of these assays.
Lmaj promast: inhibitors of Leishmania major promastigote growth; inhibition, % at 10 µM; 9% of 200,000 active; Leishmania major promastigotes, resazurin fluorescence viability; AID 1063; in the data active means inhibition above about 50%;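 further: promastigotes grown with compound for 44 hours at 28 °C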
Arbovirus anti: arbovirus infection inhibition; arbovirus infection cell-based antiviral screen; AID 1251; 0.37% of 200,000 active; inhibition, % at 10 µM; in the data active means inhibition above about 30%
WT yeast gro inh: growth inhibition of WT yeast, mitochondrial fusion screen. mitochondrial fusion phenotypic screen, WT strain. inhibition, % at 10 µM. 2.1% of 190,000 active; in the data active means inhibition above about 58%; tested in S. cerevisiae
CHOP inh: inhibitors of CHOP induction in ER stress response. CHO-K1 CHOP-promoter luciferase, tunicamycin-induced, 15-18 h. inhibition, % at 10 µM. AID 2732. 3.8% of 220,000 active;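 active means compounds that reduced the stress-induced luciferase reporter signal by more than about 70% of percent inhibition, limit read from the data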
CHOP confirm: confirmation of CHOP induction inhibitors; shares compounds with CHOP inh; CHO-CHOP promoter luciferase reporter, tunicamycin-induced, luminescence; inhibition, % at 10 µM; 45% of 2,100 active;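 active means mean of three repeat readings of reporter signal inhibition above a set limit, cut at about 70% in these data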
Of the large screens only hits and unclear results are named; the others gave an inactive call (follow-up assays come after a bar, where shown).

COC(=O)c1ccc(N2C(=O)C3CC=CC(C)C3C2=O)cc1 (centres undefined)	none
Cc1ccc(S(=O)(=O)N2CCCCC2)cc1NC(=O)COC(=O)c1ccc(O)cc1	none
NC(=O)CC(NC(=O)Cc1ccc(Br)cc1)c1ccc(N2CCN(c3ccccc3)CC2)c([N+](=O)[O-])c1 (centres undefined)	CHOP inh 103 (no result: Lmaj promast, Arbovirus anti, WT yeast gro inh) | CHOP confirm inactive
N#Cc1nc(-c2ccco2)oc1N1CCC(Cc2ccccc2)CC1	none
C/C(=N\NC(=O)CC1N=C(Cc2ccccc2)NNC1=O)c1ccc(Cl)cc1Cl (centres undefined)	CHOP inh 98.9 | CHOP confirm inactive
CCOC(=O)CN/C=C(\C#N)c1ccccc1	none
Cc1cc(N2CCN(C)CC2)ccc1NC(=O)c1cccc(S(=O)(=O)N2CCc3ccccc3C2)c1	Lmaj promast 97.6, CHOP inh 103.8 | CHOP confirm inactive
Fc1ccc(Cn2cnc3ccccc32)cc1	none
CCCc1nc2oc(C(=O)c3ccccc3)c(N)c2c2c1COC(C)(C)C2	CHOP inh 109.9 | CHOP confirm 97.3
Cc1cc(=O)[nH]c(N=N/C(=N/Nc2ccccc2C)c2ccccc2)n1	Lmaj promast 98.0, CHOP inh 102.9 | CHOP confirm inactive
COc1ccc(OCc2cccc(C(=O)Nn3cc([N+](=O)[O-])cn3)c2)cc1	CHOP inh 98 | CHOP confirm 123
O=C(CSCCO)Nc1ccc([N+](=O)[O-])cc1	none
C=CCOC(=O)C1=C(C)NC(C)=C(C(=O)OCC=C)C1/C=C/c1ccccc1	Lmaj promast 100, CHOP inh 100 | CHOP confirm 105
NS(=O)(=O)c1ccc(NC(=S)Nc2ccc(C(=O)N3CCCCC3)cc2)cc1	none
COc1ccc(NC(=S)NC(NC(=O)/C=C/c2ccccc2)C(Cl)(Cl)Cl)cc1 (centres undefined)	CHOP inh 107.0 | CHOP confirm 121.9
O=C(COC(=O)C1CC1)Nc1ccc(Oc2ccccc2)cc1	none
Cc1cc(N/N=C/c2ccc(O)c(C)c2O)nc(-c2ccccc2O)n1	Lmaj promast 93, WT yeast gro inh 76, CHOP inh 107 | CHOP confirm inactive
OC(c1cccc(OCc2ccccc2)c1)c1nnc(-c2ccccc2)o1 (centres undefined)	CHOP inh 111 | CHOP confirm 106
COc1ccc2c(c1)[nH]c1c(=O)n(/N=C/C3C(C)C=C(C)CC3C)c(=O)[nH]c12 (centres undefined)	none
Cc1ccc(CN2C(=O)N/C(=C/c3ccc4c(c3)n(C)c(=O)n4C)C2=O)cc1	CHOP inh 106.3 | CHOP confirm inactive
S=C(NCCc1ccc(Cl)cc1)Nc1ccc(Cl)cc1Cl	CHOP inh 104.8 | CHOP confirm 94.8
NC(=S)N=Nc1c(O)n(CCCl)c2ccccc12	none
CCc1nnc(NC(=O)C2Cc3ccccc3CN2S(=O)(=O)CC)s1 (centres undefined)	none
O=C(COC(=O)c1c(F)cccc1F)c1ccc[nH]1	none (no result: Lmaj promast, Arbovirus anti, WT yeast gro inh)
NC/C=C/C(=O)O	none (no result: Lmaj promast, Arbovirus anti, WT yeast gro inh)
Cc1ccc(-n2c(Cl)c(Cl)nc(Cl)c2=O)cc1	CHOP inh 109.8 | CHOP confirm 113.5
Cc1cc(NCCCN)nc(-c2ccccc2O)n1	CHOP inh 101 | CHOP confirm inactive
O=Nc1c(O)n(Cc2ccc(Cl)c(Cl)c2)c2ccccc12	Lmaj promast 77, CHOP inh 107 | CHOP confirm inactive
O=C(NCC1CCCO1)c1ccc2c(=O)n(Cc3ccc(Cl)cc3)c(=S)[nH]c2c1 (centres undefined)	CHOP inh 102.8 | CHOP confirm inactive
COc1ccc(N2C(=O)CC(Sc3nnc(-c4ccccc4)o3)C2=O)cc1 (centres undefined)	CHOP inh 108.8 | CHOP confirm inactive
Cc1noc(C)c1S(=O)(=O)Nc1ccc(C(=O)N2CCCCC2)cc1	none
CCCC(=O)CN1C(=O)C2(OCCO2)c2ccccc21	none
COc1cc(/C=N/O)ccc1OCc1ccc(Cl)cc1	none
Cc1ccccc1-c1noc(-c2ccc(O)cc2)n1	CHOP inh 104.5 | CHOP confirm inactive
CC(C)C[C@H](NC(=O)c1[nH]cnc1C(=O)N[C@@H](C)C(=O)OC(C)(C)C)C(=O)OC(C)(C)C	CHOP inh 104.0 (no result: Lmaj promast, Arbovirus anti, WT yeast gro inh) | CHOP confirm 134.5
O=C(O)c1cnn2c(-c3ccc(F)cc3)ccnc12	none
CC(=O)Nc1ccc(NC(=O)CCn2c(=S)oc3ccccc32)cc1	none
COc1cc(N(C(=O)Cc2cccs2)C(C(=O)NC2CCCCC2)c2ccc(C)cc2)ccc1-n1cnnn1 (centres undefined)	Lmaj promast 63.2, CHOP inh 105.3 | CHOP confirm 92.1
Cc1ccc2nc(Cl)c(C#N)cc2c1	none
